A selection: hits, their analogues and other compounds. The true share with any hit is near 3.2%.
bovine MsrA act – bovine methionine sulfoxide reductase A activation. activation, % at 10.6 µM. purified bovine MsrA, absorbance read-out. AID 602163. actives 0.3% (n = 360,000); in the data active = activation above about 7.5%;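 also: 0% = vehicle and 100% = reference activator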
NadD block – inhibitors of Staphylococcus aureus NadD | actives 0.78% (n = 360,000) | AID 602399 | inhibition, % at 20 µM | purified NadD enzyme, colorimetric absorbance read-out; in the data active = inhibition above about 26%
MsrA inh – inhibitors of bovine MsrA. actives 0.75% (n = 360,000). inhibition, % at 15.5 µM. purified bovine MsrA, absorbance read-out;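 also: 0% = vehicle wells with enzyme and 100% = reference inhibitor wells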
DSG3 Ab inh – inhibitors of pemphigus antibody binding to human desmoglein-3; actives 0.48% (n = 310,000); P32926; DSG3-coupled beads, scFv-anti-DSG3-GFP binding, flow cytometry; active compounds read low; AID 588358; binding (percent of control), % at 10 µM;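 active = binding more than 3 SD below its plate's average and above zero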;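 also: hits lower antibody fragment binding to DSG3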
rCAG RNA binder – binds r(CAG) RNA repeats | r(CAG) RNA repeat, TO-PRO-1 dye displacement fluorescence | actives 1.3% (n = 370,000) | inhibition, % at 3 µM;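 active = inhibition above the plate cutoff, the mean of all test compounds on that plate plus 3 SD, cut at about 35% in these data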;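 also: 0% = DMSO alone and 100% = 100 µM mitoxantrone as full dye displacement; higher means more dye released from RNA so lower well fluorescence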
DAGLB inh – diacylglycerol lipase beta (human) inhibition; inhibition, % at 5.17 µM; AID 504411; actives 0.059% (n = 340,000); HEK293T DAGLB membrane lysate, EnzChek fluorogenic substrate; in the data active = inhibition above about 34%;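 also: 0% = enzyme with vehicle and 100% = wells lacking enzyme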
Target sequence (Q8NCG7 whole entry, looked up): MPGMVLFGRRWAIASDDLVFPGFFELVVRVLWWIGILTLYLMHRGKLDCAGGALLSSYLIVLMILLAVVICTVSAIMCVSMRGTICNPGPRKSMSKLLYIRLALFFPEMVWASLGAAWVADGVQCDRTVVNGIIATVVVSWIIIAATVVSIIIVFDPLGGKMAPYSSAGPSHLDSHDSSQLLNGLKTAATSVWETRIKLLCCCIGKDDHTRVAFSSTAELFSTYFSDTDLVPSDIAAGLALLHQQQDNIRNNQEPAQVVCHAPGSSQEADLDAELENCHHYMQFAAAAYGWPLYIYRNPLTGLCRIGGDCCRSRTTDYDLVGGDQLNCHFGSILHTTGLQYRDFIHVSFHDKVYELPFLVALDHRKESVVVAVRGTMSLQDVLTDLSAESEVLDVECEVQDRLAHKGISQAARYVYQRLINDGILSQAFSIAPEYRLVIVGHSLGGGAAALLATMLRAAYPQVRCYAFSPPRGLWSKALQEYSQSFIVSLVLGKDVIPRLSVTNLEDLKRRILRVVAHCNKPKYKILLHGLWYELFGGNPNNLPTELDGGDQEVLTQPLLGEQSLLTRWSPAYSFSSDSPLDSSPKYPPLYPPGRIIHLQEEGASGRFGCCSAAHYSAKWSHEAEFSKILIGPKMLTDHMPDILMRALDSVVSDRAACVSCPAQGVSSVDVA
DAGLB confirm – DAGLB (human) inhibition, confirmation screen; AID 504445; actives 73% (n = 190); HEK293T DAGLB membrane lysate, EnzChek fluorogenic substrate; shares compounds with DAGLB inh; inhibition, % at 5.17 µM;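 active = mean inhibition over triplicate wells above a set limit taken from the primary lipase screen, cut at about 34% in these data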;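 also: 0% = DAGLB with DMSO and 100% = wells lacking DAGLB enzyme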
NadD inh conf – confirmation of Staphylococcus aureus NadD inhibitors | shares compounds with NadD block | purified S. aureus NadD, colorimetric enzyme assay | inhibition, % at 20 µM | actives 13% (n = 2,000); in the data active = inhibition mostly above about 42%, no sharp cut-off; inactive = mostly below about 42%
MsrA conf – bovine MsrA inhibition, confirmed; purified bovine MsrA, absorbance read-out; actives 41% (n = 2,300); inhibition, % at 15.5 µM; shares compounds with MsrA inh; AID 651822;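 also: coupled to thioredoxin reductase with NADPH and selenocystamine and DMSO as substrate; 0% = vehicle only and 100% = full effect of reference inhibitor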
rCAG bind conf – r(CAG) RNA repeat binding, confirmation | shares compounds with rCAG RNA binder | TO-PRO-1 dye displacement fluorescence | inhibition, % at 3 µM | actives 70% (n = 4,300);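 active = inhibition above a per-plate cutoff, the mean inhibition of sample wells plus 3 SD, cut at about 35% in these data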;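 also: loss of TO-PRO-1 fluorescence as compound displaces dye from 1x1 AA loop RNA; 0% = DMSO only wells and 100% = 100 µM mitoxantrone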
DNA CAG counter – DNA CAG dye complex inhibition counter-screen | d(CAG) DNA oligo TO-PRO-1 dye displacement, fluorescence | inhibition, % at 3 µM | actives 94% (n = 4,300) | shares compounds with rCAG RNA binder;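 active = inhibition above its plate's cutoff, the mean test-well inhibition plus 3 SD, cut at about 4.8% in these data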;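 also: 0% = DNA dye mix with DMSO and 100% = 100 µM mitoxantrone; hits displace the dye from DNA and so lower well fluorescence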
Starred values were filed as active, the others as inactive. Rule as the data show it, unless noted: active = inhibition above about 4.5%; inactive = the rest.

Screening O=C(O)c1[nH]c2ccccc2c1C(c1cc(Cl)cc([N+](=O)[O-])c1O)c1c(C(=O)O)[nH]c2ccccc12 returned bovine MsrA act -3.6, NadD block 22.0, MsrA inh 0.1, DSG3 Ab inh 107.7, rCAG RNA binder 91.6*, DAGLB inh 37.1*, DAGLB confirm 31.8, rCAG bind conf 73.4* and DNA CAG counter 37.3*.
For CCOC(=O)C1=C(O)/C(=C/c2cc(OC)c(OC)c(OC)c2)SC1=Nc1ccc(OC)cc1 the results were bovine MsrA act 7.0, NadD block -16.4, MsrA inh -0.1, DSG3 Ab inh 101.9, rCAG RNA binder 7.1 and DAGLB inh 0.3.
`O=C1N/C(=N/S(=O)(=O)c2ccccc2)S/C1=C/c1cccnc1` gave bovine MsrA act -12.6, NadD block 1.4, MsrA inh 3.9, DSG3 Ab inh 94.3, rCAG RNA binder 14.5 and DAGLB inh 3.3.
For CC/C(=N\Nc1ccc([N+](=O)[O-])cc1[N+](=O)[O-])c1ccc(O)cc1 the results were bovine MsrA act -1.7, NadD block -2.0, MsrA inh 6.7*, DSG3 Ab inh 98.1, rCAG RNA binder 28.8, DAGLB inh 38.6*, DAGLB confirm 37.9* and MsrA conf 1.3.
CN1C(=O)c2cc(NC(=O)C3CC3)ccc2OC[C@H]2O[C@@H](CC(=O)NC3CCC3)CC[C@@H]21 was read as rCAG RNA binder 0.2.
For CC(=O)Oc1cc2c3c(c1)/C(=C1/SC(=S)NC1=O)C(=O)N3C(C)(C)C=C2C the results were bovine MsrA act -1.8, NadD block 15.1, MsrA inh -1.6, DSG3 Ab inh 109.2, rCAG RNA binder 59.4*, DAGLB inh 50.2*, DAGLB confirm 59.4*, rCAG bind conf 91.8* and DNA CAG counter 73.4*.
`C=CCN1C(=O)[C@@H](CC(=O)NCCCN2CCCC2=O)[C@]2(C(=O)OCC)CCCCC/C=C/12` gave rCAG RNA binder 0.8.
`N#C/C(=C\c1ccc(O)c([N+](=O)[O-])c1)c1nc2ccccc2s1` gave bovine MsrA act -2.1, NadD block 7.8, MsrA inh 1.7, DSG3 Ab inh 95.7, rCAG RNA binder 88.2*, DAGLB inh 37.5*, DAGLB confirm 38.9*, rCAG bind conf 82.5* and DNA CAG counter 43.1*.
Screening Cc1ccc(-n2[nH]c(C)c(/C=N/Nc3ccc([N+](=O)[O-])cc3[N+](=O)[O-])c2=O)cc1C returned bovine MsrA act -8.1, NadD block 36.5*, MsrA inh 2.8, DSG3 Ab inh 91.8, rCAG RNA binder 14.3, DAGLB inh 38.9*, DAGLB confirm 48.2* and NadD inh conf 12.0.
C/C(C/C(C)=C1/SC(=S)NC1=O)=C1\SC(=S)NC1=O was read as bovine MsrA act -6.5, NadD block 14.3, MsrA inh 1.2, DSG3 Ab inh 103.5, rCAG RNA binder 66.0*, DAGLB inh 47.1*, DAGLB confirm 35.3*, rCAG bind conf 49.5* and DNA CAG counter 16.0*.
Screening Cc1nnc(NC(=O)c2sc3ccccc3c2Cl)s1 returned bovine MsrA act -2.0, NadD block -2.4, MsrA inh 2.9, DSG3 Ab inh 99.1, rCAG RNA binder 11.1 and DAGLB inh 1.9.
`O=C1c2cccc(Cl)c2C(=O)c2c1cccc2N1CCCC1` gave bovine MsrA act -4.0, NadD block 0.2, MsrA inh 9.4*, DSG3 Ab inh 114.3, rCAG RNA binder 3.2, DAGLB inh 44.4*, DAGLB confirm 63.8* and MsrA conf 0.7.
Cc1ccc(S(=O)(=O)/N=C2\C=C(Nc3cccc(C(=O)O)c3)C(=O)c3ccccc32)cc1 was read as bovine MsrA act -1.2, NadD block 9.6, MsrA inh 41.7*, DSG3 Ab inh 106.6, rCAG RNA binder 47.1*, DAGLB inh 37.0*, DAGLB confirm 39.8*, MsrA conf 19.6*, rCAG bind conf 16.1 and DNA CAG counter 4.7*.
`Nc1nc(-c2ccccc2)c(N=Nc2cccc3ccccc23)s1` gave bovine MsrA act -2.0, NadD block 9.5, MsrA inh -0.7, DSG3 Ab inh 98.0, rCAG RNA binder 35.4*, DAGLB inh 61.0*, DAGLB confirm 65.9*, rCAG bind conf 29.2 and DNA CAG counter 18.4*.
Screening Cc1cc(NC(=O)CSc2ncnc3sccc23)no1 returned bovine MsrA act -7.2, NadD block -5.7, MsrA inh -0.2, DSG3 Ab inh 104.3, rCAG RNA binder -0.2 and DAGLB inh -1.8.
For Cc1ccc(S(=O)(=O)/N=C2\C=C(Nc3cccc(C(=O)O)c3)C(=O)c3ccccc32)c(C)c1 the results were bovine MsrA act -2.6, NadD block 7.1, MsrA inh 25.3*, DSG3 Ab inh 90.2, rCAG RNA binder 75.5*, DAGLB inh 45.7*, DAGLB confirm 46.0*, MsrA conf 30.2*, rCAG bind conf 82.6* and DNA CAG counter 50.0*.
`CC(=Cc1ccccc1)C=C1SC(=S)N(CCCC(=O)Nc2ccc(C(=O)O)cc2)C1=O` gave bovine MsrA act -3.7, NadD block 28.8, MsrA inh 0.9 and rCAG RNA binder 25.0.
O=C(NNc1c2ccccc2nc2ccccc12)c1ccccc1O was read as bovine MsrA act -2.0, NadD block 25.3, MsrA inh -0.5, DSG3 Ab inh 86.3, rCAG RNA binder 33.4, DAGLB inh 48.1* and DAGLB confirm 82.1*.
Screening CC1(C(=O)NS(=O)(=O)c2ccccc2Cl)CCN1C(=O)C/C=C/c1ccccc1 (stereo not drawn) returned bovine MsrA act -4.2, NadD block -3.3, MsrA inh 0.3 and rCAG RNA binder 12.6.
For N#Cc1cnn(-c2cc(Cl)ccc2Cl)c1N the results were bovine MsrA act -6.6, NadD block -0.8, MsrA inh 0.4, DSG3 Ab inh 103.3, rCAG RNA binder 1.7 and DAGLB inh -3.8.
Clc1ccccc1C1Nc2cccc3cccc(c23)N1 was read as bovine MsrA act -4.0, NadD block 28.6, MsrA inh -0.7, DSG3 Ab inh 119.3, rCAG RNA binder 15.0 and DAGLB inh 4.8.

Bioassay records deposited in PubChem BioAssay by several laboratories.
